GLP1R inv ag: qHTS of GLP-1 Receptor Inverse Agonists (Inhibition Mode); Glucagon-like peptide 1 receptor (Homo sapiens), P43220; HEK293 GLP-1R CRE-luciferase, luminescence, 24 h; GLP-1R form is constitutively active; Potency, µM (highest dose often 38.3 µM), for inactives: top-dose activity change, negative = inhibition, actives largely listed as inhibitors; 1.6% of 410,000 active; AID 624417, 2012; further: potency means the concentration at half of the fitted maximal effect; on the % scale 0 is the no-effect control and ±100 the full control effect; nearly all actives have a fitted effect of over 55% in size
Target sequence (P43220 whole entry, looked up): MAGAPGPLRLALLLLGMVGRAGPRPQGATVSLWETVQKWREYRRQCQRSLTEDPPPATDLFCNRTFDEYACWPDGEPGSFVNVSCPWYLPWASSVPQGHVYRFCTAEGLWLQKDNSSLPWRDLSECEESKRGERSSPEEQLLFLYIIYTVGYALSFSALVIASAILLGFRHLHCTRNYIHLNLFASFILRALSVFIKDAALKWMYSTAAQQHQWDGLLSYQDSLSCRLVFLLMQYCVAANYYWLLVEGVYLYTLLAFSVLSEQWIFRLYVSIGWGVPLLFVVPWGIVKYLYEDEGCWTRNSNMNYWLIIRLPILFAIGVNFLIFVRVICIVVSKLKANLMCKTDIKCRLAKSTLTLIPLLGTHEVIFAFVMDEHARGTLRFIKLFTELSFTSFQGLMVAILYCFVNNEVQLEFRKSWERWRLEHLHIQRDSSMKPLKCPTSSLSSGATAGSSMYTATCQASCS
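GLP-1R inverse agonism mode: basal reporter luminescence in engineered HEK293 cells measured after one day of compound exposure at 37 deg C, with a 12 min room-temperature detection step.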
HEK293 tox: qHTS of GLP-1 Receptor Inverse Agonists: Cytotox Screen; HEK293 cAMP-luciferase reporter cells, luminescence, 24 h; Potency, µM (titrated, usually from 38.3 µM), for the others: at the top dose activity change, negative = inhibition, most hits filed as inhibitors; 0.13% of 410,000 active; AID 624418, 2012;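 further: loss of luciferase light is scored as toxicity; potency means the concentration at half of the fitted maximal effect; on the % scale 0 is the no-effect control and ±100 the full control effect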
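Cells in DMEM/10% Nu serum/1% pen-strep, 1536-well format. Pre-incubated 12 h, dosed with 23 nL compound, incubated a further 24 h. Luciferase detection, 12 min at room temp, luminescence.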
Mm-Cpn inhibitor: Inhibitors of TCP-1 ring complex (TRiC) of Methanococcus maripaludis (MmCpn): qHTS | 0.031% of 330,000 active | Chaperonin Mm-Cpn (Methanococcus maripaludis) | Potency, µM (titrated, usually from 76.9 µM), without a hit: top-dose activity, negative = inhibition, hits mostly inhibitors | purified Mm-Cpn ATPase, ADP Transcreener TR-FRET; further: potency means the concentration at half of the fitted maximal effect; on the % scale 0 is the no-effect control and ±100 the full control effect; nearly all actives have a fitted effect of over 80% in size
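25 nM Mm-CPN + cpd, 10 min 37°C; + 10 uM ATP, 30 min 37°C; buffer 30 mM Tris pH 7.4, 100 mM KCl, 5 mM MgCl2, 1 mM DTT; Transcreener ADP HTRF detection 30 min RT.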
GLP-1R agonist: qHTS of GLP-1 Receptor Agonists | Glucagon-like peptide 1 receptor (Homo sapiens), P43220 | HEK293 GLP-1R CRE-luciferase, luminescence, 4-6 h; cells express a hypersensitive GLP-1R form | Potency, µM (top dose mostly 45.6 µM), inactives show at the top dose activation, usual class: activators | 0.007% of 380,000 active | AID 624172, 2012; further: potency means the concentration at half of the fitted maximal effect; % of control where 0% means no effect
uPA generation: qHTS for Inhibitors of Cell Surface uPA Generation; Potency, µM (doses to about 38.3 µM), without a hit: at the top dose activity change, negative = inhibition, hits mostly inhibitors; 0.31% of 330,000 active; cell surface uPA generation assay, qHTS; active means well fitted inhibition curve with a large enough effect; inconclusive means small, poorly fitted or top-dose-only effect; inactive means no such curve, though single readings can be large or run the other way; tested in mouse RAW 264.7 cells; further: potency means the concentration at half of the fitted maximal effect; on the % scale 0 is the no-effect control and ±100 the full control effect; nearly all actives have a fitted effect of over 55% in size
CCT modulator: High-Throughput Screening for Modulators of Cytosolic Chaperonin Activity; activity change, % (concentration not given with the values), hits read low; purified chaperonin ATPase assay, HTRF ADP detection, 30 min; 0.3% of 360,000 active; in the data active means activity change below about -30%; further: on the % scale 0 is the no-effect control and ±100 the full control effect
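First, chaperonin was dispensed at 40 nM or 20 nM final depending on batch activity. Next, compounds were pinned at 76 uM and ATP added at 10 uM. After 30 min at 37 °C, ADP detection reagents ran 30 min at ambient temperature.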
The depositor's hits bear a star; u = inconclusive; x = no result given. A selection: hits, their analogues and other compounds. The true share with any hit is near 2.2%. Unless noted, the call rests on the fitted dose curve; in most records, active means well fitted curve in the direction sought with a large enough effect; inconclusive means small, poorly fitted or top-dose-only effect, or another doubt; inactive means no such curve, though single readings can be large; an effect the other way counts as inactive or inconclusive.

SMILES	GLP1R inv ag	HEK293 tox	Mm-Cpn inhibitor	GLP-1R agonist	uPA generation	CCT modulator
CCOC(=O)C(=O)Nc1nnc2n1CCS2	0%	1%	x	x	x	x
Cc1cccc(/C=C2\Sc3ccc(C(=O)NCC4CCCO4)cc3N(C)C2=O)c1 (centres undefined)	13µM*	-1%	5%	-3%	-8%	-1
COc1cc(C=O)ccc1OCCCOc1ccccc1C(=O)O	2.2µM*	21%	-1%	-4%	1%	-1
Cc1ccc(S(=O)(=O)N2[C@@H](c3ccccc3)C(C(=O)O)=CC[C@H]2c2ccc(Cl)c(Cl)c2)cc1	u	u	0%	-3%	-5%	-2
O=C(CSc1nc(=O)[nH]c2c1CCC2)NCc1ccc(F)cc1	0%	-16%	x	x	x	x
COc1ccc(Nc2ncnc3c2c(-c2ccccc2)cn3-c2ccc(C)c(Cl)c2)cc1OC	13%	-5%	x	x	x	x
Cc1ccccc1C1c2[nH]c3ccccc3c2C[C@H]2C(=O)N(C3CCN(Cc4ccccc4)CC3)CC(=O)N12 (some centres undefined)	x	x	-2%	x	x	x
Cc1ccc(N(CC(=O)NCCc2ccccc2C)S(=O)(=O)N(C)C)cc1	u	0%	x	-1%	x	x
CN(Cc1cccc(Cl)c1)C(=O)C1CCC(=O)N(C2CC2)C1 (centres undefined)	18%	5%	-1%	-7%	u	-76*
O=C(OC1CCOC1=O)c1cc(-c2cccs2)nc2ccccc12 (centres undefined)	16%	6%	-11%	1%	-3%	-74*
Cc1nn(-c2ccccc2)c(Cl)c1C(=O)OC(C)C(=O)NC(=O)NC1CCCCC1 (centres undefined)	u	63%	2%	5%	6%	-1
CCCc1cc(C(=O)Nc2ccc(C(=O)c3ccc(C)cc3)cc2)n(C)n1	5.6µM*	-8%	-2%	-3%	-6%	2
CN(C)CCOC1c2ccccc2CCc2ccc3ccccc3c21 (centres undefined)	5.6µM*	u	x	2%	-9%	0
CCc1ccccc1NC(=O)CN1CCN(C(=O)CNC(=O)c2ccc(-c3ccccc3)cc2)CC1	u	-24%	-4%	-1%	3.2µM*	-2
O=C(CC1C(=O)N(c2ccc(F)cc2)C(=O)N1Cc1cccnc1)Nc1ccc(F)cc1 (centres undefined)	3%	0%	x	x	x	x
CCC(C)c1ccc(NC(=S)NCCn2cc(Br)cn2)cc1 (centres undefined)	u	u	-1%	15%	-3%	-3
CC(C)(C)C(=O)NCCc1csc2nc(-c3ccc(F)cc3)nn12	-5%	1%	x	x	x	x
CS(=O)(=O)Nc1cccc(NC(=O)C2Cc3c(-c4ccccc4)ccnc3O2)c1 (centres undefined)	0.89µM*	-21%	x	15%	x	1
O=C1CC(c2nc3ccccc3n2CCCOc2ccccc2)CN1c1ccc(F)cc1 (centres undefined)	u	-1%	x	x	x	x
CN(C)CCCNc1cc(-c2ccccc2)nc2cc(-c3cccc(F)c3)nn12	3.5µM*	u	1%	-3%	5µM*	-4
Cc1cc(CC(C)C)n(-c2nc3ccccc3c(=O)n2OCC(=O)N(C)C)n1	8%	-6%	0%	0%	-6%	-1
CCCCOc1ccc(C(=O)NCCS(=O)(=O)N2CCN(c3ccccc3OC)CC2)cc1	10µM*	1%	x	x	x	x
O=C(Nc1c(C(=O)N2CCN(c3ccc(F)cc3)CC2)oc2ccccc12)c1c(F)cccc1F	u	3%	x	-4%	x	x
COc1cccc(Cn2c(=O)n(-c3ccccc3C)c(=O)c3c2c2cc(C)ccc2n3C)c1	u	-10%	x	-1%	x	x
COc1cccc(NC(=O)Cn2c(=O)n(Cc3ccc4c(c3)OCO4)c(=O)c3oc4ccccc4c32)c1	-1%	-5%	x	x	x	x

Screening results (PubChem BioAssay)
